# Compound activity (PubChem)
# Compounds with a hit are over-represented: about 6.2% of the library has one in this group of screens.
# MARV entry inh – Marburg virus entry inhibition; Marburg virus pseudotyped entry inhibition, cell reporter; Potency, µM (titrated, usually from 37.8 µM), inactives show at the top dose activity change, negative = inhibition, hits mostly inhibitors; 1.8% of 300,000 active; AID 540276; calls by dose curve; tested in HEK293 cells; note: potency is the fitted concentration of half-maximal effect
# LASV entry inh – blocks Lassa virus binding to or entry into cells. Lassa virus pseudotype entry inhibition, cell reporter. Potency, µM (top dose mostly 37.9 µM), inactives show top-dose activity change, negative = inhibition, most hits filed as inhibitors. 1.2% of 300,000 active; calls by dose curve; tested in HEK293 cells; note: potency is the fitted concentration of half-maximal effect; nearly all actives have a fitted effect of over 50% in size
# FMDV antiviral – antivirals against foot and mouth disease virus; FMDV antiviral cell-based qHTS; Potency, µM (doses to about 57.9 µM), for inactives: top-dose activity change, negative = inhibition, actives largely listed as inhibitors; 1.2% of 410,000 active; AID 1159524; calls by dose curve; tested in HEK293T cells; note: read-out not given here; potency is the fitted concentration of half-maximal effect; nearly all actives have a fitted effect of over 45% in size
# HCMV inh – human cytomegalovirus inhibition; 4.5% of 410,000 active; AID 1259415; activity change, negative = inhibition, % at 57.5 µM; HFF cells, HCMV-luciferase reporter, 72 h; active compounds read low; in the data active = activity change below about -60%; inconclusive = no clear call, values can overlap the other calls; inactive = above about -39%
#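 Two-dose cell screen: HFF monolayers treated with compounds and infected with luciferase-expressing HCMV at 1 PFU/cell, 72 h at 37C, then lysed for luciferase measurement.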
# * marks the source's active call; other numbers are inactive results; u = inconclusive; x = no result given; [ ] = another dose, or the depositor's remark. % is set by controls: 0 for no effect and ±100 for the full control effect.
SMILES,MARV entry inh,LASV entry inh,FMDV antiviral,HCMV inh
CCOCc1cc(CN2CCN(c3cccc(Cl)c3)CC2)c(O)c2ncccc12,u,u,-23%,-100*
Cc1nn(Cc2ccc(Cl)cc2Cl)c(C)c1NC(=O)c1ccc(COc2cc(Cl)ccc2Cl)o1,u,-17%,u,-40
COC1CCCC(c2nc(N)nc(SC)c2C#N)C1 (centres undefined),4%,x,x,x
Cc1cc(C)nc(/N=C(\N)Nc2ccc(OCc3ccccc3)cc2)n1,u,u,28µM*,-75*
Cc1ccsc1-c1cc2nc(Nc3ccc(F)cc3)n(C)c(=O)c2s1,x,x,67%,55
COc1ccc(-n2c(Cc3cc(=O)[nH]c(=O)[nH]3)nnc2SCC(=O)N2CCCC2)cc1,-5%,x,-11%,8
COc1cc(CCC(=O)N2CCN(c3ccccc3)CC2)cc(OC)c1OC,-3%[46.1 µM],7%,-11%,-19
CCC(C)n1ncn(-c2ccc(N3CCN(c4ccc(OCC5COC(Cn6cncn6)(c6ccc(Cl)cc6Cl)O5)cc4)CC3)cc2)c1=O (centres undefined),x,x,u,-66*
O=C(NCCc1ccccc1)c1cnc(Cl)c(Cl)c1,-8%,u,48%,1
CCCCNC(=O)N1CCN(c2ccnc3cc(Cl)ccc23)CC1,u,0%,32µM*,x
CNc1ccc(Br)cc(C(=O)/C=C/c2cc(OC)ccc2OC)c1=O,u,u,20µM*,-102*
COc1cccc(C(C(=O)NC(C)(C)C)N(CCC(C)C)C(=O)CCC(=O)Nc2cc(C)on2)c1OC (centres undefined),8.9µM*,-17%[46.1 µM],-16%,-16
CCOC(=O)c1cc(-c2ccc(OC)c(S(=O)(=O)NCc3ccccc3Cl)c2)on1,x,30%[46.1 µM],26%,u
CCN(C1=NS(=O)(=O)c2ccccc21)N(CC)S(=O)(=O)c1ccc(C)cc1,x,x,u,-69*
CCOC(=O)c1sc(=S)n(-c2ccc(OC)cc2)c1C,11%[46.1 µM],-15%,-14%,25
Cc1c(NC(=S)N/N=C/C=C/c2ccccc2)c(=O)n(-c2ccccc2)n1C,-2%[46.1 µM],6%[46.1 µM],-12%,-18
CC(=O)N1CCCN(Cc2nc(C3(c4ccc(C)cc4)CCCC3)no2)CC1,0%[46.1 µM],7%[46.1 µM],22%,76
O=C(NNC1=C(C(=O)C(F)(F)F)CCC1)c1ccccc1Cl,9%,8%,0%,u
COc1ccc(CCNC(=O)C(=O)NCC2OCCCN2S(=O)(=O)c2cc(C)ccc2C)cc1 (centres undefined),-29%,-11%,u,-67*
CCn1c(NC(=O)c2cccc(Cn3cc(Cl)cn3)c2)nc2ccccc21,x,x,u,-68*
COc1ccc(CCNC(=O)Cn2nc(C)c3c(C)n(-c4ccc(C)cc4)nc3c2=O)c(OC)c1,x,u,u,-91*
CCCCCC(=O)N1C[C@H](n2cc(C3CC3)nn2)[C@@H](O)C[C@@H]1c1ccc(C)cc1,x,x,0%,26
CCN(CC)CCCNC(=O)c1c(C)oc2ncnc(N3CCOCC3)c12,x,-2%[46.1 µM],-9%,27
NC(=O)C1CCN(C2=C(NS(=O)(=O)c3ccccc3)C(=O)c3ccccc3C2=O)CC1,u,u,u,0
CN(C(=O)C1CCN(S(=O)(=O)c2cccs2)CC1)C1CCCCC1,10%,-12%,x,-27
SMILES,MARV entry inh,LASV entry inh,FMDV antiviral,HCMV inh
Cc1cccn2c(N)c(-c3ccccc3)nc12,-28%,3%,58%,0
COC(=O)C(Cc1ccccc1)NC(=O)CNC(=O)c1sc2ccccc2c1Cl (centres undefined),u,7%[46.1 µM],13%,-25
Cc1ccc(CCNC(=O)CCS(=O)(=O)c2cc3c(cc2Cl)NC(=O)CO3)cc1,x,-2%[46.1 µM],u,1
O=C(CCl)Nc1ccccc1Sc1ccc(Cl)cc1,23µM*,u,32µM*,-103*
CC(CCCC(C)(C)O)NC(=O)c1cc(COc2ccc3ncccc3c2)on1 (centres undefined),-9%[46.1 µM],u,u,-88*
O=C(Cn1ncc(Cl)c(Cl)c1=O)N1CCOCC1,u,u,0%,-99*
CC(=O)N1c2ccc(S(=O)(=O)NCC3CCC(C(=O)Nc4cc(C)cc(C)c4)CC3)cc2CC1C (centres undefined),x,u,u,-22
N/C(=N\c1nc(CSc2ccc(Cl)cc2)cc(=O)[nH]1)Nc1cccc2ccccc12,u,2%,-9%,-73*
CCN1CCN(c2cc(C)c3cc(NC(=S)N4CCCC(C)C4)ccc3n2)CC1 (centres undefined),7.9µM*,u,-18%,-71*
CCN(CC)CCNc1nc(-c2cccs2)c(CC(=O)O)s1,u,14%,-12%,-87*
O=C(NCCc1ccc(Cl)cc1)C1CCC(=O)N(C2CCCCCC2)C1 (centres undefined),-6%[46.1 µM],5%[46.1 µM],-6%,-61*
CCN1CCN(c2cc(C)c3cc(NC(=O)c4cccnc4Cl)ccc3n2)CC1,u,-3%,0%,34
Cc1ccc(NS(=O)(=O)c2cc(NC(=O)C(C)Oc3ccccc3)ccc2C)c(C)c1 (centres undefined),4.6µM*,u,13%,-7
Cc1nnsc1C(=O)N/N=C/c1ccc2ccccc2c1O,u,u,u,-100*
Cc1cccc(C)c1N1C(=O)c2cccc([N+](=O)[O-])c2C1=O,21%,10%,-26%,-63*
CC(=O)Nc1cncc(-c2ccccc2C(C)=O)n1,x,x,26%,-17
O=C(CCCC(=O)N1CCc2ccccc21)N1CCc2ccccc21,19%,-1%,9%,41
COc1ccc(-c2csc3nc(-c4cccnc4)nc(N4CCC(C(N)=O)CC4)c23)cc1OC,u,-2%,-21%,77
CCCc1nc(N2CCCC2)c(C#N)c2c1CCCC2,-3%,8%,1%,-12
CCN(CC)c1nc(C)c(C(C)=O)cc1C#N,3%,3%,-21%,-23
O=C(O)c1ccc(N/N=C/c2ccc3c(c2)OCO3)cc1,u,u,25µM*,-73*
CC(=O)c1ccc(NC(=O)c2ccc(C)c(S(=O)(=O)N3CCOCC3)c2)cc1,u,0%,u,-11
COc1ccccc1CCNC(=O)c1cc(-c2ccncc2)nc2ccc(Br)cc12,u,u,u,-66*
CCc1ccc(C(c2ccccc2)c2c(C)[nH]c3ccccc23)s1 (centres undefined),x,4%[46.1 µM],-29%,-62*
Nc1ccc2c(c1)C(=O)c1cc([N+](=O)[O-])ccc1-2,2%,27%,-17%,-7
SMILES,MARV entry inh,LASV entry inh,FMDV antiviral,HCMV inh
O=C(NCC1CC1)c1cnc(N2CCN(Cc3cccc(F)c3)C2=O)s1,x,x,x,-99*
O=C(NCc1cccnc1)/C(=C\c1ccc(-c2ccc(Cl)c(Cl)c2)o1)S(=O)(=O)c1ccccc1,u,u,u,-102*
Cc1ccc(S(=O)(=O)N2CCN(c3c([N+](=O)[O-])cc(C(F)(F)F)cc3[N+](=O)[O-])CC2)cc1,9%,-19%,0%,-20
CC(Oc1ccc2c(c1)oc(=O)c1ccccc12)C(=O)NCC1CCC(C(=O)O)CC1 (centres undefined),x,x,-10%,0
C/C(=N\NC(=O)c1c[nH]c2ccccc12)c1ccccn1,u,2µM*,8%,-82*
O=C(Nc1ccccc1)c1ccccc1NS(=O)(=O)c1ccc(Cl)s1,20µM*,u,1%,-64*
CC(Nc1cccc2ccccc12)C(=O)N/N=C/c1ccc([N+](=O)[O-])cc1 (centres undefined),u,-23%,-28%,-6
